According to PubChem BioAssay AID1159580 (chemical genetic matrix, 2015):
Where “and” joins values, the source holds several entries; their conditions need not be identical. Identical values can stand only once. Screen size: about 5,500 compounds; about 2,000 (36%) were called active. Another 18% or so got no clear call; they are omitted. Cut-off read from the data, not from the text of the source: active = normalized growth mostly below about 0.91 (no sharp cut-off); inconclusive = no clear call, values can overlap the other calls; inactive = mostly above about 0.92. The list shows a part of the results.

Experiment: chemical genetic growth profiling, strain panel (AID 1159580);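 note: tested at 20 µM; growth read once vehicle control cultures reached saturation at 30 °C; 1 = growth at the plate median or of vehicle wells; lower values mean less growth of the strain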
Settings: S. cerevisiae deletion strains, growth OD

Measured: normalized growth

CS(=O)(=O)Nc1ccc([N+](=O)[O-])cc1Oc1ccccc1
inactive: locus YAL013W, strain DEP1, active compounds read low 0.986 and 1 | locus YAL021C, strain ccr4, active compounds read low 0.991 | locus YAL026C, strain drs2, active compounds read low 0.991 | locus YAL030W, strain snc1, active compounds read low 1 | locus YAL040C, strain CLN3, active compounds read low 1 | locus YBL061C, strain skt5, active compounds read low 0.994 | locus YBR009C, strain hhf1, active compounds read low 0.971 | locus YBR021W, strain FUR4, active compounds read low 0.994 | locus YBR023C, strain chs3, active compounds read low 0.984 | locus YBR171W, strain sec66, active compounds read low 0.988 | locus YBR229C, strain ROT2, active compounds read low 0.958 | locus YBR231C, strain swc5, active compounds read low 0.993 | locus YBR279W, strain paf1, active compounds read low 0.994 | locus YCL011C, strain gbp2, active compounds read low 0.996 | locus YCL016C, strain dcc1, active compounds read low 0.997 | locus YCL029C, strain bik1, active compounds read low 0.97 | locus YCL061C, strain MRC1 (second series), active compounds read low 1.01 | locus YCL061C, strain MRC1, active compounds read low 1 | locus YCL069W, strain vba3, active compounds read low 0.997 | locus YCR088W, strain abp1, active compounds read low 0.999 | locus YDL005C, strain med2, active compounds read low 0.991 | locus YDL035C, strain GPR1, active compounds read low 0.976 | locus YDL040C, strain nat1, active compounds read low 0.985 | locus YDL074C, strain BRE1, active compounds read low 0.944 | locus YDL101C, strain DUN1, active compounds read low 0.964 | locus YDL134C, strain PPH21, active compounds read low 0.999 | locus YDL185W, strain tfp1, active compounds read low 0.971 | locus YDL192W, strain arf1, active compounds read low 0.966 | locus YDR001C, strain nth1, active compounds read low 0.993 | locus YDR069C, strain doa4, active compounds read low 1.02 | locus YDR101C, strain arx1, active compounds read low 0.98 | locus YDR137W, strain rgp1, active compounds read low 0.857 | locus YDR150W, strain NUM1, active compounds read low 0.983 and 1.02 | locus YDR159W, strain sac3, active compounds read low 0.977 | locus YDR162C, strain NBP2, active compounds read low 0.979 | locus YDR195W, strain ref2 1.01 | locus YDR297W, strain sur2, active compounds read low 0.991 | locus YDR318W, strain mcm21, active compounds read low 0.991 | locus YDR334W, strain swr1, active compounds read low 1 | locus YDR335W, strain msn5, active compounds read low 0.993 | locus YDR363W, strain ESC2, active compounds read low 0.994 | locus YDR388W, active compounds read low 0.977 | locus YDR392W, strain spt3, active compounds read low 0.904 | locus YDR502C, strain sam2, active compounds read low 0.943 | locus YEL003W, strain gim4, active compounds read low 0.999 | locus YEL037C, strain rad23, active compounds read low 0.995 | locus YEL061C, strain CIN8 (second series), active compounds read low 0.988 | locus YEL061C, strain CIN8, active compounds read low 0.979 | locus YER002W, strain NOP16, active compounds read low 0.997 | locus YER015W, strain faa2, active compounds read low 0.994 | locus YER016W, strain bim1, active compounds read low 0.991 | locus YER110C, active compounds read low 0.986 | locus YER111C, strain swi4, active compounds read low 0.978 | locus YER155C, strain BEM2 (second series), active compounds read low 0.991 | locus YER155C, strain BEM2, active compounds read low 1 | locus YER167W, strain BCK2, active compounds read low 1 | locus YFR010W, strain ubp6, active compounds read low 1 | locus YGL078C, strain dbp3, active compounds read low 0.978 | locus YGL086W, strain mad1, active compounds read low 0.969 | locus YGL167C, strain pmr1, active compounds read low 0.988 | locus YGL173C, strain kem1, active compounds read low 0.995 | locus YGL227W, strain vid30, active compounds read low 0.997 | locus YGL240W, strain doc1, active compounds read low 0.995 | locus YGL248W, strain PDE1, active compounds read low 0.946 | locus YGL253W, strain hxk2, active compounds read low 1.01 | locus YGR078C, strain PAC10, active compounds read low 0.96 and 1.02 | locus YGR135W, strain pre9, active compounds read low 1.02 | locus YGR229C, strain SMI1, active compounds read low 0.971 | locus YGR252W, strain gcn5, active compounds read low 0.92 | locus YHR013C, strain ard1, active compounds read low 0.967 | locus YHR027C, strain rpn1, active compounds read low 0.995 | locus YHR030C, strain SLT2, active compounds read low 0.995 and 1.02 | locus YHR079C, strain IRE1 (second series), active compounds read low 0.977 | locus YHR079C, strain IRE1, active compounds read low 1.04 | locus YHR094C, strain hxt1, active compounds read low 0.98 | locus YHR129C, strain ARP1, active compounds read low 0.987 | locus YHR142W, strain chs7, active compounds read low 0.991 | locus YHR200W, strain rpn10, active compounds read low 0.972 | locus YIL066C, strain RNR3, active compounds read low 0.964 | locus YIL073C, strain SPO22, active compounds read low 0.969 | locus YIL125W, strain kgd1, active compounds read low 0.98 | locus YIR030C, strain dcg1, active compounds read low 0.976 | locus YJL092W, strain hpr5, active compounds read low 0.997 | locus YJL095W, strain BCK1 (second series), active compounds read low 0.993 | locus YJL095W, strain BCK1, active compounds read low 0.956 and 1.04 | locus YJL115W, strain asf1, active compounds read low 0.999 | locus YJL129C, strain trk1, active compounds read low 0.979 | locus YJL134W, strain LCB3, active compounds read low 0.991 | locus YJL154C, strain vps35, active compounds read low 0.992 | locus YJL164C, strain tpk1, active compounds read low 0.992 | locus YJL166W, strain qcr8, active compounds read low 0.997 | locus YJL168C, strain set2, active compounds read low 0.98 | locus YJL187C, strain SWE1 (second series), active compounds read low 0.949 | locus YJL187C, strain SWE1, active compounds read low 0.996 | locus YJR043C, strain POL32, active compounds read low 0.911
